Experimental data published in PubChem BioAssay (EPA / NIEHS).
Activity calls are given as the source filed them. How the source made its calls: active means hit-call score of the fitted dose curve at least 0.9, where 1 is the maximum; inactive means score below 0.9.

Experiment: CEETOX_H295R_MTT_cell_viability: Viability Assessment in the CeeTox HT-H295R MTT Assay (AID 2283718);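 on AC50: curve fitted both ways so AC50 may mark viability loss or gain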
Procedure: CEETOX_H295R is a cell-based, multiplexed-readout assay that uses H295R, a human adrenal gland cell line, with measurements taken at 48 hours after chemical dosing in a 96-well plate.CEETOX_H295R_MTT_cell_viability is one of 23 assay component(s) measured or calculated from the CEETOX_H295R assay. It is designed to make measurements of cell number, a form of viability reporter, as detected with […] signals by MTT cytotoxicity assay technology.The assay component endpoint CEETOX_H295R_MTT_cell_viability was analyzed with bidirectional fitting relation to DMSO as the negative control and baseline of activity. Using a type of viability reporter in the MTT cytotoxicity assay, gain or loss-of-signal activity can be used to monitor cellular processes to understand changes in proliferation. To generalize the intended target to other relatable targets, this assay endpoint is annotated to cell cycle, where the subfamily is proliferation.
Cell culture and media preparation procedures were conducted in accordance with OECD Test No. 456 guidelines, with minor modifications. H295R cells (ATCC CRL-2128) were expanded for 5 passages and frozen in batches in liquid nitrogen. Prior to the steroidogenesis assay, H295R cells were thawed and passed at least 4 times. The maximum passage was 10. Cells were maintained in a 1:1 mixture of DMEM/F12 supplemented with 5ml/L ITS+ Premix (BD Bioscience) and 12.5 ml/L Nu-Serum (BD Bioscience). After seeding cells into 96-well plates at 50-60% confluency, cells were allowed to adhere overnight. Prior to chemical testing, culture medium was replaced with 175 uL medium containing 10 uM forskolin to stimulate steroidogenesis for 48 hours. Following prestimulation, forskolin medium was replaced with medium containing test chemical solubilized in DMSO (ensuring a final concentration of 0.1% DMSO). Test chemicals were incubated for 48 hours, then the medium was removed and split into 2 vials containing approximately 75uL each, and stored at -80 C prior to hormone analysis. For steroid quantification, media samples were shipped to OpAns, LLC (Durham, NC) on dry ice, and samples were thawed to room temperature prior to liquid-liquid extraction. Steroid hormones were extracted from media samples using methyl tertbutyl ether (MTBE). An extra derivatization with dansyl chloride was included for estrogen (estrone and estradiol) detection only. Steroid hormones were separated by HPLC, eluted using a reverse phase C18 gradient with electrospray positive ionization, followed by quantification by tandem mass spectrometry (MS/MS). Data were acquired on a MassHunter Workstation Acquisition version B03.01 (Agilent Technologies, Inc.) and processed using MassHunter Quantitative Analysis for QQQ. Accuracy was determined for each hormone analyte from 3 standards to determine upper and lower limits of quantification (ULOQ and LLOQ, respectively) using a 7-point standard curve. Precision and accuracy of the extraction and quantification methods were calculated as the percent relative standard deviation (%RSD) of the spiked standards and percent spiked standard recovered, respectively. The goal was to achieve 100% accuracy (i.e., recover all spiked-in standard at quantification with minimal loss during run time) and good precision (i.e., have %RSD <15% to ensure reproducibility). Test medium was removed following chemical exposure, and cell viability was evaluated in the same wells by MTT. MTT procedures were as follows: after removal of test medium, 500 uL of 0.5 mg/ml of 3-[4,5-dimethylthiazol-2-y]2,5-diphenyltetrazoliumbromide solution was added to the cells. Following a 4-hour incubation at 37 C and 5% CO2 to allow formazan-crystal formation, the MTT solution was removed and blue formazan salt crystals were solubilized using 500uL anhydrous isopropanol with shaking for 20 minutes. Absorbance was read at 570 and 650nm using a Packard Fusion microplate reader. […]

Structure (SMILES) | outcome | AC50
O=[N+]([O-])c1ccc(O)cc1 | inactive | 
CN1CCC[C@H]1c1cccnc1 | inactive | 
CCc1ccc(CCOc2ccc(CC3SC(=O)NC3=O)cc2)nc1 (configuration not stated) | inactive | 
c1ccc2cc3c(ccc4ccccc43)cc2c1 | inactive | 
C#C[C@]1(O)CC[C@H]2[C@@H]3CCC4=CC(=O)CC[C@@H]4[C@H]3CC[C@@]21C |  | 2.31 µM (active)
CCCOC(=O)c1ccc(O)cc1 | inactive | 
Oc1cccc(O)c1 |  | 1.35 µM (active)
CCc1nn(C2CCCCC2)c2cc(C3(C#N)CCC(C(=O)O)CC3)ccc12 (configuration not stated) | inactive | 
O=C(O)c1ccccc1C(c1ccc(O)cc1)c1ccc(O)cc1 | inactive | 
CCCCCCCCC(=O)O | inactive | 
Cc1cc(CCN2CCN(c3nsc4ccccc34)CC2)cc2c1NC(=O)CC2(C)C |  | 11.1 µM (active)
c1ccc2c(c1)Cc1ccccc1-2 | inactive | 
CCC(=C(c1ccc(O)cc1)c1ccc(OCCN(C)C)cc1)c1ccccc1 | inactive | 
COc1ccc([N+](=O)[O-])cc1N | inactive | 
C[C@@H]1C[C@H]2[C@@H]3CCC4=CC(=O)C=C[C@]4(C)[C@@]3(F)[C@@H](O)C[C@]2(C)[C@@]1(O)C(=O)COP(=O)(O)O | inactive | 
CC#C[C@]1(O)CC[C@H]2[C@@H]3CCC4=CC(=O)CCC4=C3[C@@H](c3ccc(N(C)C)cc3)C[C@@]21C |  | 13.4 µM (active)
Nc1cccc2c(N)cccc12 | inactive | 
NC(=O)N(O)[C@@H]1C=C[C@H](Oc2cccc(Oc3ccc(F)cc3)c2)C1 | inactive | 
COC(=O)CCCCC(=O)OC | inactive | 
CC1=C(/C=C/C(C)=C/C=C/C(C)=C/C(=O)O)C(C)(C)CCC1 |  | 1.21 µM (active)
CCCCCCCCCCCCCCCS(=O)(=O)Oc1ccccc1 | inactive | 
O=c1c(-c2ccc(O)cc2)coc2cc(O)ccc12 | inactive | 
